# According to PMC7862700, “An all-to-all approach to the identification of sequence-specific readers for epigenetic DNA modifications on cytosine”:
# Legend:
# Assay in all cases: DAPPL (digital affinity profiling via proximity ligation, sequencing); 10 mM Tris-HCl pH 7.5, 50 mM NaCl, 1 mM DTT, 4% glycerol, room temperature, 30 min; GST-TFs on glutathione beads, 16-mer random dsDNA library, 0.1% formaldehyde crosslink after washing; high values mean tight binding
# FEV = target: T1, FEV (Homo sapiens, UniProt Q99581 1-238); conditions: protein: recombinant; tags: N-terminal GST; dsDNA, one strand shown
# T1 sequence: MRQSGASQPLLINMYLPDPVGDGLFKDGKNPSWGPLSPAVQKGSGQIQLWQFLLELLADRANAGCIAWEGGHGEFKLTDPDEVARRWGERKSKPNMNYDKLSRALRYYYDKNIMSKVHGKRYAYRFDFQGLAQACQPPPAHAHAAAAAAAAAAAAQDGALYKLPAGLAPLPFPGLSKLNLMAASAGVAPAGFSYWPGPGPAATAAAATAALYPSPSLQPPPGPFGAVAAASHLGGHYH
# Summary of the method: (§1)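 Human transcription factors fused to GST were expressed in yeast, captured on glutathione beads, given DNA barcodes and pooled with a GST-only negative control. Pools were incubated with 200 nmole of a 16-mer random double-stranded DNA library in Tris/NaCl/DTT/glycerol buffer at room temperature for 30 min. They were then washed, crosslinked with 0.1% formaldehyde, proximity-ligated (BsaI/T4 ligase, 1 h, 37 °C), PCR-amplified and sequenced on an Illumina NextSeq500. Binding signal is each 6-mer's read frequency for a factor divided by its frequency for the GST control.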
# ETV5 = ETV5 (Homo sapiens, UniProt P41161 1-510); conditions: protein: recombinant; tags: N-terminal GST; dsDNA, one strand shown
# Summary of the method: as §1
# HSF1 = HSF1 (Homo sapiens, UniProt Q00613 1-529); conditions: protein: recombinant; tags: N-terminal GST; chain copies: 3; dsDNA, one strand shown
# Summary of the method: as §1
# SPIC = target: T2, SPIC (Homo sapiens, UniProt Q8N5J4 1-248); conditions: protein: recombinant; tags: N-terminal GST; dsDNA, one strand shown
# T2 sequence: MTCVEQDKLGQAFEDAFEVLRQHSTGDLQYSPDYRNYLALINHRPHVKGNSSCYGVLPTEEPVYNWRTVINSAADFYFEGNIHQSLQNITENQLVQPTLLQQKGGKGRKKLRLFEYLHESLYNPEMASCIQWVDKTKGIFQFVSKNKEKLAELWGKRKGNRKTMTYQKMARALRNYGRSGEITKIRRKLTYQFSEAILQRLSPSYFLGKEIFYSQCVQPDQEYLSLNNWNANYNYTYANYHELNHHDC
# Summary of the method: as §1
# ELF4 = ELF4 (Homo sapiens, UniProt Q99607 1-663); conditions: protein: recombinant; tags: N-terminal GST; dsDNA, one strand shown
# Summary of the method: as §1
# ELK4 = target: T3, ELK4 (Homo sapiens, UniProt P28324-2 1-405); conditions: protein: recombinant; tags: N-terminal GST; dsDNA, one strand shown
# T3 sequence: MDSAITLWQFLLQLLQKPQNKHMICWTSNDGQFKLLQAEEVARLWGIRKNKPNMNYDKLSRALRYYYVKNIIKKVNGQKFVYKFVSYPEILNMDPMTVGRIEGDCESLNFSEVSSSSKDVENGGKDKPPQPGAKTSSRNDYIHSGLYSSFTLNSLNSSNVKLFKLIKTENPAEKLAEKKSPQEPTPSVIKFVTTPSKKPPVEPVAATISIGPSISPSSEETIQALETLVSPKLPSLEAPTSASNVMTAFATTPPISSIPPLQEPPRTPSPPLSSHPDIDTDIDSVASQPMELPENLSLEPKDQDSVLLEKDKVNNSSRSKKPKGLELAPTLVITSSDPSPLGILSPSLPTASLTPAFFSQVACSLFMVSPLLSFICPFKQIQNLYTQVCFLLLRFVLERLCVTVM
# Summary of the method: as §1
# ETV2 = target: T4, ETV2 (Homo sapiens, UniProt O00321 1-342); conditions: protein: recombinant; tags: N-terminal GST; dsDNA, one strand shown
# T4 sequence: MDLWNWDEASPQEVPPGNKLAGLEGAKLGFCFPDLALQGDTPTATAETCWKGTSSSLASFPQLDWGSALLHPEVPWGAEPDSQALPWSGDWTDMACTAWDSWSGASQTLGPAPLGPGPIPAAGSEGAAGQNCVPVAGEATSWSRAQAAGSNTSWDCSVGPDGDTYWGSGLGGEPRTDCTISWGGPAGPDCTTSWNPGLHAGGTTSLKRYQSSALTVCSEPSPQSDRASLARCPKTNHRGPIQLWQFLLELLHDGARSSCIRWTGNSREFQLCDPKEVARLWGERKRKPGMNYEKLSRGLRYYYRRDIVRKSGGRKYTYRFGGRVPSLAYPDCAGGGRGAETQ
# Summary of the method: as §1
# ELF3 = target: T5, ELF3 (Homo sapiens, UniProt P78545 1-371); conditions: protein: recombinant; tags: N-terminal GST; dsDNA, one strand shown
# T5 sequence: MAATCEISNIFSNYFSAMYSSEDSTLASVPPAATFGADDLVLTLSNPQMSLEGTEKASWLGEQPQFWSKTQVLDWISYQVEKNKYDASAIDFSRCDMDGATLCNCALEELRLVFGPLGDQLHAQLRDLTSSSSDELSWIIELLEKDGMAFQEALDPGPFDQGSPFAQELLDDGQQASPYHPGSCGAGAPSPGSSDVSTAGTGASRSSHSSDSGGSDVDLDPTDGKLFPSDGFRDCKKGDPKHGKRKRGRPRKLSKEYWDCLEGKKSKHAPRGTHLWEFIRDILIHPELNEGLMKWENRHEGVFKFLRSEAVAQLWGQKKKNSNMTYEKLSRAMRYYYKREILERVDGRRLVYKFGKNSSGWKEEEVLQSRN
# Summary of the method: as §1
# CRX = CRX (Homo sapiens, UniProt O43186 1-299); conditions: protein: recombinant; tags: N-terminal GST; dsDNA, one strand shown
# Summary of the method: as §1
# ETV1 = ETV1 (Homo sapiens, UniProt P50549 1-477); conditions: protein: recombinant; tags: N-terminal GST; dsDNA, one strand shown
# Summary of the method: as §1
# ETV5, sequence (P41161 whole entry): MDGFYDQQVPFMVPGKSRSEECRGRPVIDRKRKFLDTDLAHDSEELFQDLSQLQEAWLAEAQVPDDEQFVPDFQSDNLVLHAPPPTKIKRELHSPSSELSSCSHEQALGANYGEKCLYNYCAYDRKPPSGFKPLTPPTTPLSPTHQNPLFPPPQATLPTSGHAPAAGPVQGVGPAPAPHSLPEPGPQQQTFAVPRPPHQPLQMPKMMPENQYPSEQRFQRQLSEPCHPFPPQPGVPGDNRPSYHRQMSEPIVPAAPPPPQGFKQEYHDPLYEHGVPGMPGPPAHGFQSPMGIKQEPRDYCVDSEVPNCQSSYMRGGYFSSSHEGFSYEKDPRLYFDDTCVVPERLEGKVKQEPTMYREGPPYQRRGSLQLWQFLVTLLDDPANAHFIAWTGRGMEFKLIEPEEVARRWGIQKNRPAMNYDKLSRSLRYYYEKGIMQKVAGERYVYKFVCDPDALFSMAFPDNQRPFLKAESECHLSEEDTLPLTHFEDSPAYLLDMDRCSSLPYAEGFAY
# ELF4, sequence (Q99607 whole entry): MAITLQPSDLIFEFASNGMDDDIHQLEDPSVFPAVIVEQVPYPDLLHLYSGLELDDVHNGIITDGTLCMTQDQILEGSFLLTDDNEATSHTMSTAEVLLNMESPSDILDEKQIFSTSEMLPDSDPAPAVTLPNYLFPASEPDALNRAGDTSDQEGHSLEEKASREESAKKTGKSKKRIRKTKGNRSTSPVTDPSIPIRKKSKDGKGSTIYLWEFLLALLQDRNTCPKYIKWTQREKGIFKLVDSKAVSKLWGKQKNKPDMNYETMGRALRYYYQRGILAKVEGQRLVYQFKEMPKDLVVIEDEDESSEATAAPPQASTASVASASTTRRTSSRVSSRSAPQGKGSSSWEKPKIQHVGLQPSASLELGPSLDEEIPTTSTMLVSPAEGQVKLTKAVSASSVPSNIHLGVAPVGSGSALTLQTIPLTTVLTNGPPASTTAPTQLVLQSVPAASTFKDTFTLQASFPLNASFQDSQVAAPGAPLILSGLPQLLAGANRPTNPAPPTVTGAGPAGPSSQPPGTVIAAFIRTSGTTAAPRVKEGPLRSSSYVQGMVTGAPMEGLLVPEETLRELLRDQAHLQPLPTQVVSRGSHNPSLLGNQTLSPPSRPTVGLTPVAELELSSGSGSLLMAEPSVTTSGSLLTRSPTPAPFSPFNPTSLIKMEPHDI
# CRX, sequence (O43186 whole entry): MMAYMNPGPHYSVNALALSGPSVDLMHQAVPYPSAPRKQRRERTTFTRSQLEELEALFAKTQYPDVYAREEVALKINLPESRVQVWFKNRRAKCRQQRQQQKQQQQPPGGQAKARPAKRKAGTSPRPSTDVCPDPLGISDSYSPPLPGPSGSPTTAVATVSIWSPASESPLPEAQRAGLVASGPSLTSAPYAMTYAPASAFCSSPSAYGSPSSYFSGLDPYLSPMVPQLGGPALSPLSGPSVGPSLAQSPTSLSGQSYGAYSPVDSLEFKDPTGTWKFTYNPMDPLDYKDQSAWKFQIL
# ETV1, sequence (P50549 whole entry): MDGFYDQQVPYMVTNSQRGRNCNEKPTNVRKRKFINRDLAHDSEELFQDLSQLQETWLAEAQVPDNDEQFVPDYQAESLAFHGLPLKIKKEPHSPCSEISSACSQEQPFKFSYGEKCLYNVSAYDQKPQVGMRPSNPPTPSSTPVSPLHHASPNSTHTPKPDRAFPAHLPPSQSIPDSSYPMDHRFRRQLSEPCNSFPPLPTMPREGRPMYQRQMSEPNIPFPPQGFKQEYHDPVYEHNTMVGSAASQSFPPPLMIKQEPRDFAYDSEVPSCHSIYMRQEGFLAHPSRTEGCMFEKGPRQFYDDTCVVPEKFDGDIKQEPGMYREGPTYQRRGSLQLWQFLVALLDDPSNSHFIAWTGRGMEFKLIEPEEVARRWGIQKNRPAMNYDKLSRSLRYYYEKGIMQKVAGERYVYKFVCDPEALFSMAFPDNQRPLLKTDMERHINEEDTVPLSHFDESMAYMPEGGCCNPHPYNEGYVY
# HSF1, sequence (Q00613 whole entry): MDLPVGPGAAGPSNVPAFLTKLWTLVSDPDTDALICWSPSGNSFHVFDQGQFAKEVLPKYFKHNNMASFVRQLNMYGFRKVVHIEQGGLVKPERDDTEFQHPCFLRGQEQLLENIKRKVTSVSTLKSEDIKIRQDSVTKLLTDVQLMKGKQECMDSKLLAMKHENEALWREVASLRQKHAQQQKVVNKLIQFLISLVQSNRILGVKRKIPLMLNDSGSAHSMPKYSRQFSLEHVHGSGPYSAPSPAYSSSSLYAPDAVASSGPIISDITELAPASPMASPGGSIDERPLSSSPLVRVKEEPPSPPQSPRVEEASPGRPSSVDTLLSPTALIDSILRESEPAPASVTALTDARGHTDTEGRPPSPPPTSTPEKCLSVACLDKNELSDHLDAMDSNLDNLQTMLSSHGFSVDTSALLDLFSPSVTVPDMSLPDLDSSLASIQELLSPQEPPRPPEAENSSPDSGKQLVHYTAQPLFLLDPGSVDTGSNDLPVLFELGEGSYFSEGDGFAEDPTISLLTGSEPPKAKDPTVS
sequence,measurement,setting,value
GATGGC,binding signal,FEV,"1.33 fold enrichment (6-mer frequency, TF over GST control)"
same,binding signal,ETV5,"1.26 fold enrichment (6-mer frequency, TF over GST control)"
same,binding signal,HSF1,"1.1 fold enrichment (6-mer frequency, TF over GST control)"
same,binding signal,SPIC,"1.45 fold enrichment (6-mer frequency, TF over GST control)"
same,binding signal,ELF4,"1.4 fold enrichment (6-mer frequency, TF over GST control)"
same,binding signal,ELK4,"1.3 fold enrichment (6-mer frequency, TF over GST control)"
same,binding signal,ETV2,"1.21 fold enrichment (6-mer frequency, TF over GST control)"
same,binding signal,ELF3,"1.47 fold enrichment (6-mer frequency, TF over GST control)"
same,binding signal,CRX,"1.11 fold enrichment (6-mer frequency, TF over GST control)"
same,binding signal,ETV1,"1.31 fold enrichment (6-mer frequency, TF over GST control)"
